The source of these data is PubChem BioAssay (NCATS).

Records with an inconclusive call do not appear. Where a call stands in place of a potency, no number is given. Active and inactive are the calls of the source. The call rests on the fitted dose curve; in most records, active means well fitted inhibition curve with a large enough effect; inconclusive means small, poorly fitted or top-dose-only effect; inactive means flat fitted curve, though single readings scatter.

This assay is described as follows: P-glycoprotein substrates identified in KB-8-5-11 adenocarcinoma cell line, qHTS therapeutic library screen (AID 1346987). Further: nearly all actives have a fitted effect of over 65% in size. The following applies: KB-8-5-11 (P-gp overexpressing) viability, CellTiter-Glo, 72 h; series mostly up to 44.5 µM. The gist of the method: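 P-gp-mediated resistance screen: KB-8-5-11 cells treated 72 h with compounds in dose-response. CellTiter-Glo viability.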
In general terms: qHTS replaces the single test concentration by a dilution series.
Take `C=C1CCC2C(C)(C)CC(=O)CC2(C)C1CCC(C)CCOC(C)=O` (stereo unspecified): the Potency result is “inactive”. As for `OC[C@H]1O[C@@H](OCCc2ccc(O)cc2)[C@H](O)[C@@H](O)[C@@H]1O`, the Potency entry was “inactive”. Take `C/C(=C/CO)CC[C@@H]1[C@@]2(C)CCC[C@](C)(C(=O)O)C2CC[C@@]1(C)O` (stereo partly specified): the Potency entry was “inactive”. Take `CCOC(=O)c1ccnc(CNCC(=O)N(CC)CCN(C)C)c1`: the Potency result is “inactive”. Still for that read-out and setting: with `CC(C)(O)C1CCC2(C)C3C(O)C4C(C13)C42CO` (stereo unspecified) the entry was “inactive”. For `CC1OC(OC2C(O)C(C(=O)O)OC(OC3CCC4(C)C(CCC5(C)C4C=CC4=C6CC(C)(C)CC(O)C6(C)CCC45C)C3(C)C)C2OC2OCC(O)C(O)C2O)C(O)C(O)C1O` (stereo unspecified), the outcome is “inactive [at 9.29 µM]”. `COc1cc([C@@H]2Oc3c(OC)cc(CCCO)cc3[C@@H]2CO[C@@H]2O[C@H](CO)[C@@H](O)[C@H](O)[C@H]2O)ccc1O`: the Potency entry is “inactive”. For `CC1=C2C(=O)C=C(CO)[C@@H]2[C@H]2OC(=O)[C@H](C)[C@@H]2[C@@H](O)C1`, the Potency entry was “inactive”. On the same count and under the same terms, the same measure for `CC1(C)CCCC2(C)C1C(O)C=C(CO)C2(O)C(=O)O` (stereo unspecified): “inactive”; for `C=CC(C)(C)C1(CC2NC(=O)C3CCCN3C2=O)C(=O)Nc2cc3c(cc21)C=CC(C)(C)O3` (stereo unspecified): “inactive”. With `CC(=O)N[C@H]1[C@H](O[C@H]2CC[C@@]3(C)C(CC[C@]4(C)C3CC=C3C5CC(C)(C)CC[C@]5(C(=O)O)[C@H](O[C@@H]5O[C@H](CO)[C@@H](O)[C@H](O)[C@H]5O)C[C@]34C)C2(C)C)O[C@H](CO[C@@H]2OC[C@H](O)[C@H](O)[C@H]2O[C@@H]2OC[C@@H](O)[C@H](O)[C@H]2O)[C@@H](O)[C@@H]1O` (stereo partly specified), the outcome was “inactive [at 9.29 µM]”.

With `O=C(O)c1cnn(-c2nc3cc(OC(F)(F)F)c(Cl)cc3[nH]2)c1`, the Potency entry is “inactive”. Take `CCOC(=O)[C@H](CCc1ccccc1)CC1(C(=O)N[C@H]2CCc3ccccc3N(CC(=O)O)C2=O)CCCC1`: the Potency entry is “inactive”. Still for that read-out and setting: with `CC1(CO)CC2C(O)C(=O)C3(CO)CC3(C)C2C1` (stereo unspecified) the entry was “inactive”; with `CC(=O)OCC1=C[C@H](O)[C@@H]2C(C(=O)O)=CO[C@@H](O[C@@H]3O[C@H](CO)[C@@H](O)[C@H](O)[C@H]3O)[C@H]12`, “inactive”; with `COCCCNCC1COc2ccccc2O1` (stereo unspecified), “inactive”. On the same count and under the same terms, the same measure for `C=C1CC[C@@H]2[C@](C)(CC[C@H](O)[C@@]2(C)CCC=C(C)C)[C@@H]1Cc1c[nH]c2ccccc12`: “inactive”. On to `COc1cc(O[C@@H]2O[C@H](CO)[C@@H](O)[C@H](O)[C@H]2O)c(CCC(=O)OC[C@H]2O[C@@H](Oc3cc(OC)c(C4OC(=O)C(C)(O)C4O)cc3CCC(=O)O)[C@H](O)[C@@H](O)[C@@H]2O)cc1C1OC(=O)C(C)(O)C1O` (stereo partly specified), for which the outcome is “inactive [at 9.29 µM]”. For `O=C(c1ccc(NS(=O)(=O)c2cccc3cccnc23)cc1)N1CCN(CC2CC2)CC1`, the Potency result is “inactive”. The same measure, in the same setting: the same measure for `CC(C)N(C[C@H]1O[C@@H](n2cnc3c(N)ncnc32)[C@H](O)[C@@H]1O)C1CC(CCc2nc3ccc(C(C)(C)C)cc3[nH]2)C1` (stereo partly specified): “inactive”; for `COc1cc2c(cc1O)C1(Cc3ccc4c(c3C1=O)OCO4)N(C)CC2` (stereo unspecified): “inactive”; for `CC1=CC(=O)C[C@H]2[C@@H]1CC[C@@H](C)[C@]21CO[C@H](c2ccoc2)C1=O`: “inactive”. `CN1CCC(c2c[nH]c3ccc(NC(=O)c4ccc(F)cc4)cc23)CC1`: the Potency entry was “inactive”. On the same count and under the same terms, the same measure for `COC(=O)[C@@H]1C2CC3c4[nH]c5ccccc5c4CCN3CC2CC[C@@H]1O` (stereo partly specified): “inactive”; for `C[C@]1(O)CC[C@@H]2C(C(=O)O)=CO[C@@H](O[C@@H]3O[C@H](COC(=O)c4ccc(O)cc4)[C@@H](O)[C@H](O)[C@H]3O)[C@@H]21`: “inactive”; for `C[C@@H]1C(=O)O[C@H]2[C@H]1CC[C@@]1(C)C(=O)C=C[C@](C)(O)[C@H]21`: “inactive”. Take `COc1cc([C@H]2OC[C@@H]3[C@@H](c4ccc(O[C@@H]5O[C@H](CO)[C@@H](O)[C@H](O)[C@H]5O)c(OC)c4)OC[C@]23O)ccc1O`: the Potency result was “inactive”. On to `CC1=CC(=O)OC(C)(CC(C)(O)C(=O)O)C1` (stereo unspecified), for which the Potency entry was “inactive”. The same measure, in the same setting: the same measure for `CCC[C@@H]1C[C@@H](C(=O)N[C@H](C(C)Cl)[C@H]2O[C@H](SC)[C@H](O)[C@@H](O)[C@H]2O)N(C)C1` (stereo partly specified): “inactive”; for `COC(=O)C1=CO[C@@H](O[C@@H]2O[C@H](COC(=O)/C=C/c3cc(OC)c(O)c(OC)c3)[C@@H](O)[C@H](O)[C@H]2O)[C@@H]2C(CO)=CC[C@H]12`: “inactive”.

Consider `CN[C@@H]1[C@@H](O)[C@@H](O[C@@H]2[C@@H](O)[C@H](O[C@H]3O[C@H](CN)[C@@H](O)[C@H](O)[C@H]3O)[C@@H](N)C[C@H]2NC(=O)[C@@H](O)CN)OC[C@]1(C)O`, for which the Potency result is “inactive”.
